Hits are enriched below; roughly 3.1% of the tested compounds scored in any of these assays.
HSF1 inhib – HSF1 inhibition. NIH3T3-HGL HSE-luciferase, MG132-induced, luminescence 8 h; hits give low values. activity change, negative = inhibition, % at 7.5 µM (by protocol). actives 0.77% (n = 300,000);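 active means more than half of replicate wells show activity change below -50%, luminescence cut by over half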;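 further: luciferase reports HSF-1 transcriptional activity via heat shock element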
HSF1 activator – increases HSF-1 driven luciferase reporter signal; NIH3T3-HGL HSF-1 luciferase reporter, MG132, 8 h; 100% = twice DMSO control signal; activation, % at 9 µM; actives 1.7% (n = 300,000);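 active means mean replicate activation of at least 50% with a set share of replicates each reaching 50%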
HIF act – HIF pathway transcriptional activation | activation, % at 7.5 µM (by protocol) | AID 1910 | actives 0.32% (n = 300,000) | U2OS HRE-luciferase reporter, luminescence; normalized: DMSO 0%, desferrioxamine 100%;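 active means mean activation of at least 10% of the iron chelator positive control signal, with at least half of replicates also reaching 10%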
HSP90 inh – inhibitors of HSP90 luciferase refolding in rabbit reticulocyte lysate; inhibition, % at 5.6 µM; actives 0.91% (n = 290,000); luciferase refolding luminescence, 3 h;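 active means inhibition above the screen-wide mean plus 3 SD, computed separately per campaign, cut at about 16% in these data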;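 further: inhibitors lower the luminescence because luciferase stays unfolded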
ARNT TACC3 PPI – disruptors of human ARNT/TACC3 interaction | Q9Y6A5 | AlphaScreen His-ARNT PAS-B/GST-TACC3 binding, luminescence; TACC3 fragment carries E629A point mutation | inhibition, % at 9.99 µM | actives 0.66% (n = 390,000) | AID 623870;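 active means mean inhibition of replicates at least 50% and at least half of replicates each reaching 50%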
Large screens that a line does not name were inactive.

CC(C)C#Cc1cnc2c(c1)C(=O)N([C@H](C)CO)C[C@@H](C)[C@H](CN(C)Cc1cncnc1)O2	none (no result: HSF1 inhib, HSF1 activator, HIF act, HSP90 inh)
CCOC(=O)C1(Cc2ccc(OC)cc2)CCN(C(=O)c2cc3ccccc3[nH]2)CC1	HSF1 activator 77
Cc1cc2nc(-c3ccccc3O)[nH]c2cc1C	none (no result: HSF1 inhib, HSF1 activator, HIF act, HSP90 inh)
CC(C)c1ccc(N(C(=O)c2csnn2)C(C(=O)NC2CCCC2)c2ccncc2)cc1 (stereo not drawn)	HSF1 activator 53
CCN1C/C(=C/c2ccc(OC)c(O)c2)C(=O)/C(=C/c2ccc(OC)c(O)c2)C1	HSF1 inhib -79
CC(C)(C)C(CN1CCCC1)OC(=O)c1ccccc1 (stereo not drawn)	HSF1 inhib -80
O=C1C=C(Nc2ccc(F)cc2)c2ccccc2C1=O	none (no result: HSF1 inhib, HSF1 activator, HIF act, HSP90 inh)
CO[C@H]1CN(C)C(=O)c2cc(NC(=O)C3CCCC3)ccc2OC[C@@H](C)N(C(C)=O)C[C@@H]1C	none (no result: HSF1 inhib, HSF1 activator, HIF act, HSP90 inh)
Cn1c(CCN2CCCCC2)nc2cc(NC(=O)COc3ccccc3)ccc21	HSF1 activator 57.9
CC(C)(C)c1cc[n+](C2=C([O-])c3ccccc3C(=O)/C2=N\S(=O)(=O)c2ccccc2)cc1	HSP90 inh 16 (no result: ARNT TACC3 PPI)
CCOc1cccc(-c2c(C(=O)N/N=C(\C)c3ccccn3)nnn2-c2nonc2N)c1	HIF act 16, ARNT TACC3 PPI 92
O=C(CN1CCOCC1)NCC[C@@H]1CC[C@@H](NC(=O)c2ccccc2F)[C@@H](CO)O1	none (no result: HSF1 inhib, HSF1 activator, HIF act, HSP90 inh)
Cc1ccc2[nH]c(=O)c(CN(CCc3ccccc3)C(c3nnnn3Cc3ccco3)C(C)C)cc2c1 (stereo not drawn)	HSF1 activator 82
CCOc1ncccc1C(=O)N(C)CC1COc2ccccc2O1 (stereo not drawn)	HSF1 activator 174.9
O=C(O)C[C@H]1C[C@H]2c3cc(NC(=O)c4ccc5c(c4)OCO5)ccc3O[C@H]2[C@H](CO)O1	none (no result: HSF1 inhib, HSF1 activator, HIF act, HSP90 inh)
Cc1cc(C)n2cc(COc3ccc4ccccc4c3)nc2n1	HSF1 activator 66.7
CCC(=O)N1[C@@H]2Cn3c(ccc(-c4ccncc4)c3=O)[C@H]1[C@@H](C(=O)NC1Cc3ccccc3C1)[C@@H]2CO	none (no result: HSF1 inhib, HSF1 activator, HIF act, HSP90 inh)
CCCNc1nc(C)nc2c1cnn2CCc1ccccc1	none
CCn1ccnc1CNCc1ccc(OCC(O)CN(C)Cc2ccccc2)cc1 (stereo not drawn)	ARNT TACC3 PPI 47
COc1ccc(CN2CCN(c3ncnc4scc(-c5ccc(F)cc5)c34)CC2)cc1	ARNT TACC3 PPI 48.0
COc1ccccc1NC(=S)N(Cc1ccco1)Cc1cc2cc(C)ccc2[nH]c1=O	HSF1 activator 99
CC(C)NC(=O)N(C)C[C@@H]1OCCCC[C@@H](C)Oc2ccc(NS(=O)(=O)c3ccc(F)cc3)cc2C(=O)N([C@@H](C)CO)C[C@H]1C	none (no result: HSF1 inhib, HSF1 activator, HIF act, HSP90 inh)
COc1ccc(-c2ccc3c(c2)O[C@@H](CN(C)C)[C@@H](C)CN([C@@H](C)CO)S3(=O)=O)cc1	none (no result: HSF1 inhib, HSF1 activator, HIF act, HSP90 inh)
Cc1ccc(-c2csc(NC(=O)c3cccc([N+](=O)[O-])c3)n2)cc1	HSF1 activator 64
CC(C)NC(=O)N(C)C[C@H]1Oc2c(NS(=O)(=O)c3ccccc3)cccc2C(=O)N([C@@H](C)CO)C[C@H]1C	none (no result: HSF1 inhib, HSF1 activator, HIF act, HSP90 inh)
Cc1ccc(CNc2nc3ccccc3n2C)cc1	none
O=C(NN=C1CCC(=NNC(=O)c2ccccn2)CC1)c1ccccn1	ARNT TACC3 PPI 66 (no result: HSF1 inhib, HSF1 activator, HIF act)
O=C(Nc1ccc(C#Cc2ccccc2)cc1)C1CC1	HSF1 activator 82.4
CCOC(=O)COc1ccc(/C=C/[N+](=O)[O-])c(OCC(=O)OCC)c1	HSF1 activator 197
COC(=O)c1nnn(CC(=O)NC(=O)Nc2ccccc2)c1C(=O)OC	none
O=C(C[C@H]1CC[C@H]2[C@@H](COC[C@H](O)CN2Cc2cccc(-c3ccncc3)c2)O1)N1CCCCC1	none (no result: HSF1 inhib, HSF1 activator, HIF act, HSP90 inh)
Cc1c(C(=O)/C=C/c2cccs2)oc2ccc(F)cc12	HSF1 activator 106.0
CC1=NN(c2cccc(C(=O)O)c2)C(=O)/C1=C\C=C/c1ccccc1	HSF1 activator 100 (no result: ARNT TACC3 PPI)
COc1ccc(C(=O)N2CCN(c3ncnc4c(-c5ccccc5)nsc34)CC2)cc1	none
O=C(Nc1c(C(=O)c2ccccc2)oc2ccccc12)c1cc(-c2ccccc2O)n[nH]1	HSF1 activator 65.7
C[n+]1c(-c2ccccc2)cc2c(=Cc3ccccc3)c3ccccc3n21	none (no result: HSF1 inhib, HSF1 activator, HIF act, HSP90 inh)
CC(C)(C)n1ncc2c(=O)n(CC(=O)NCc3ccc(F)cc3)cnc21	HSP90 inh 16
C[C@H]1CN([C@@H](C)CO)C(=O)c2ccccc2-c2ccccc2CO[C@@H]1CN(C)Cc1cccnc1	none (no result: HSF1 inhib, HSF1 activator, HIF act, HSP90 inh)
CCCn1c(N2CCN(C(=O)Nc3ccccc3)CC2)nc2ccccc21	none
COc1ccc(/C=N\Nc2ccc([N+](=O)[O-])cc2[N+](=O)[O-])c(C(=O)O)c1OC	none
CCOC(=O)c1sc(NC(=O)CSc2nnnn2-c2ccccc2)nc1C	none
COc1ccccc1-c1ccc([C@H]2[C@@H](C#N)N(C(=O)C3CCOCC3)[C@H]2CO)cc1	none (no result: HSF1 inhib, HSF1 activator, HIF act, HSP90 inh)
O=C(C[C@@H]1CC[C@H]2[C@@H](COC[C@@H](O)CN2Cc2ccccc2)O1)N[C@H]1CCN(Cc2ccccc2)C1	none (no result: HSF1 inhib, HSF1 activator, HIF act, HSP90 inh)
CO[C@H]1CN(C)C(=O)c2ccc(NS(=O)(=O)c3ccccc3)cc2OC[C@@H](C)N(Cc2cccnc2)C[C@H]1C	none (no result: HSF1 inhib, HSF1 activator, HIF act, HSP90 inh)
COCCn1c(C)cc(C(=O)COC(=O)c2ccc(Cl)c(S(N)(=O)=O)c2)c1C	HSF1 inhib -60.5 (no result: HSP90 inh)
CNC(=O)COC(=O)c1cc(=O)[nH]c2ccccc12	none
Fc1ccc2nc(Nc3nc4cc5c(cc4s3)OCO5)sc2c1	none
O=C(CN1CCCC1)Nc1cc(F)ccc1F	none
COC(=O)[C@H]1[C@H](CO)[C@H]2Cn3c(ccc(-c4cccc(F)c4)c3=O)[C@H]2N1S(C)(=O)=O	none (no result: HSF1 inhib, HSF1 activator, HIF act, HSP90 inh)
O=C(COC(=O)CNC(=O)c1ccccc1F)Nc1cccnc1Cl	HSF1 inhib -77.0
Cc1ccccc1-n1c(-c2ccc(Cl)cc2)cnc1SCC(=O)NC1CCS(=O)(=O)C1 (stereo not drawn)	HSF1 activator 70.5
COc1ccc(C(=O)O/N=C(\N)c2ccc(OC)c(OC)c2)cc1	HSF1 activator 66
O=C(Nc1ccc2c(c1)OCO2)c1ccccc1	HSF1 activator 58
CN1CCN(c2ccc(Nc3ccnc4cc(Cl)ccc34)cc2)CC1	HSF1 activator 52.0
S=C(Nc1cccc2ccccc12)Nc1cccc2ccccc12	none (no result: HSF1 inhib, HSF1 activator, HIF act, HSP90 inh)
COC(=O)N/N=C\c1ccc(OC/C=C/c2ccccc2)cc1	none
